Test results published in PubChem BioAssay (NCI).
About 83,000 compounds went through this panel and 20% of them were active in at least one assay; those are over-represented in the sample as a whole.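 Results are percent growth after 48 hours of single-concentration exposure. 100 means growth as in untreated cells, lower positive values show inhibition; negative values down to -100 show cell death.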 Active and inactive are the calls of the source. Rule for the calls: active = growth percent below 10; inactive = the rest.

What was measured:
Test in all cases: NCI-60 one-dose screen, 48 h (100 = growth as untreated, 0 = no growth, -100 = all killed)
Settings in all cases: 10 µM unless noted
NCI-H23 lung = system: NCI-H23 lung
NCI-H226 lung = system: NCI-H226 lung
NCI-H322M lung = system: NCI-H322M lung
HOP-62 NSCLC = system: HOP-62 NSCLC
NCI-H460 lung = system: NCI-H460 lung
HOP-92 NSCLC = system: HOP-92 NSCLC
NCI-H522 lung = system: NCI-H522 lung
A549/ATCC NSCLC = system: A549/ATCC NSCLC
786-0 renal = system: 786-0 renal
COLO 205 colon = system: COLO 205 colon
DU-145 prostate = system: DU-145 prostate
K-562 leukemia = system: K-562 leukemia
MALME-3M melanoma = system: MALME-3M melanoma
MDA-MB-231 breast = system: MDA-MB-231 breast
RXF 393 renal = system: RXF 393 renal
SF-268 CNS = system: SF-268 CNS
SF-295 CNS = system: SF-295 CNS
SF-539 CNS = system: SF-539 CNS
M14 melanoma = system: M14 melanoma
UACC-257 melanoma = system: UACC-257 melanoma

Measured: growth

COc1cccc(-c2nn(-c3ccccc3)cc2-c2ccnc(NCCCNS(=O)(=O)c3ccc(Cl)cc3)c2)c1
inactive: NCI-H23 lung 46.9% | NCI-H226 lung 40.3% | NCI-H322M lung 66.8% | HOP-62 NSCLC 81.8% | NCI-H460 lung 40.9% | HOP-92 NSCLC 25.1% | NCI-H522 lung 41.7% | A549/ATCC NSCLC 39.9% | 786-0 renal 37.4% | COLO 205 colon 15.1% | DU-145 prostate 67.1% | K-562 leukemia 11.6% | MALME-3M melanoma 74.6% | MDA-MB-231 breast 23.5% | RXF 393 renal 46.4% | SF-268 CNS 56.1% | SF-295 CNS 24.2% | SF-539 CNS 62.3% | M14 melanoma 33.4%

CN(CSc1ccc(Cl)cc1)c1ccc(CSc2ccc(Cl)cc2)cc1
inactive: NCI-H23 lung 90.6% | NCI-H226 lung 43.3% | NCI-H322M lung 86.4% | HOP-62 NSCLC 118% | NCI-H460 lung 62% | HOP-92 NSCLC 57.2% | NCI-H522 lung 32% | A549/ATCC NSCLC 50.5% | 786-0 renal 31.6% | COLO 205 colon 41% | DU-145 prostate 87.8% | K-562 leukemia 83.7% | MALME-3M melanoma 102% | MDA-MB-231 breast 22.2% | RXF 393 renal 68.7% | SF-268 CNS 43.3% | SF-295 CNS 70.5% | SF-539 CNS 47.4% | UACC-257 melanoma 76% | M14 melanoma 49.7%

C=C1C(=O)O[C@H]2[C@H]1CC/C(COC(=O)NCCc1c[nH]c3ccccc13)=C\CC[C@@]1(C)O[C@@H]21
inactive: NCI-H23 lung 59.5% | NCI-H226 lung 57.3% | NCI-H322M lung 83.2% | HOP-62 NSCLC 57.7% | NCI-H460 lung 54.2% | A549/ATCC NSCLC 66.9% | DU-145 prostate 11.7% | SF-268 CNS 62.3% | SF-295 CNS 83.4% | UACC-257 melanoma 63.3%
active: HOP-92 NSCLC -52% | NCI-H522 lung -85.7% | 786-0 renal -50.3% | COLO 205 colon -38.2% | K-562 leukemia 0.512% | MALME-3M melanoma -33.5% | MDA-MB-231 breast -19.3% | RXF 393 renal -89.3% | SF-539 CNS -35.6% | M14 melanoma -52.1%

C=C(C)[C@@H]1CC[C@]2(C)[C@H](CC=C3[C@@H]4CC(C)(C)CC[C@]4(C(=O)OC)CC[C@]32C)[C@@]1(C)CC/C(N)=N/O
inactive: NCI-H322M lung 85.6% | HOP-62 NSCLC 79.3% | NCI-H460 lung 74.9% | HOP-92 NSCLC 45.9% | NCI-H522 lung 33.5% | 786-0 renal 66.6% | COLO 205 colon 35.6% | DU-145 prostate 75.1% | K-562 leukemia 23.9% | MALME-3M melanoma 58.9% | MDA-MB-231 breast 66.1% | SF-268 CNS 67.9% | SF-295 CNS 33.6% | SF-539 CNS 65.3% | M14 melanoma 43.8%
active: NCI-H23 lung 8.68% | NCI-H226 lung 2.13% | A549/ATCC NSCLC -28.8% | RXF 393 renal -49.4% | UACC-257 melanoma -32.1%

COc1ccc(-c2nc(SCC(=O)Nc3ccc(C(C)=O)cc3)[nH]c(=O)c2C#N)cc1
inactive: NCI-H23 lung 97.2% | NCI-H226 lung 91% | NCI-H322M lung 101% | HOP-62 NSCLC 101% | NCI-H460 lung 111% | HOP-92 NSCLC 98.3% | NCI-H522 lung 67.9% | A549/ATCC NSCLC 85.3% | 786-0 renal 94.7% | COLO 205 colon 115% | DU-145 prostate 106% | K-562 leukemia 98.8% | MALME-3M melanoma 103% | MDA-MB-231 breast 95.2% | RXF 393 renal 108% | SF-268 CNS 101% | SF-295 CNS 95.1% | SF-539 CNS 97.6% | UACC-257 melanoma 84.7% | M14 melanoma 87.6%

Cc1ccc(S(=O)(=O)Nc2ccc(-c3cc(-c4cccc(F)c4)c(C#N)c(N)n3)cc2)cc1
active: HOP-92 NSCLC -39.3% | NCI-H522 lung -71.4% | K-562 leukemia 2.53% | RXF 393 renal -18.2% | M14 melanoma -8.83%
inactive: NCI-H23 lung 55.3% | NCI-H226 lung 36.7% | NCI-H322M lung 72.2% | HOP-62 NSCLC 53.1% | NCI-H460 lung 93.3% | A549/ATCC NSCLC 33% | 786-0 renal 13.4% | COLO 205 colon 23.9% | DU-145 prostate 49.4% | MALME-3M melanoma 44.4% | MDA-MB-231 breast 20.6% | SF-268 CNS 47% | SF-295 CNS 78.9% | SF-539 CNS 24% | UACC-257 melanoma 41.9%

COc1cc(NC(C)CN(CC(C)C)C(C)C)c2ncccc2c1 (centres undefined)
inactive: NCI-H23 lung 83.7% | NCI-H226 lung 89.7% | NCI-H322M lung 100% | HOP-62 NSCLC 109% | NCI-H460 lung 106% | HOP-92 NSCLC 74.4% | NCI-H522 lung 101% | A549/ATCC NSCLC 105% | 786-0 renal 111% | COLO 205 colon 96.9% | DU-145 prostate 106% | K-562 leukemia 98.1% | MALME-3M melanoma 104% | MDA-MB-231 breast 81.1% | RXF 393 renal 113% | SF-268 CNS 94.7% | SF-295 CNS 110% | SF-539 CNS 103% | UACC-257 melanoma 99.5% | M14 melanoma 102%

CCCCCC1CCCCN1C(=O)OCC (centres undefined)
inactive: NCI-H23 lung 106% | NCI-H226 lung 122% | NCI-H322M lung 112% | HOP-62 NSCLC 117% | NCI-H460 lung 108% | HOP-92 NSCLC 75.9% | NCI-H522 lung 98.2% | A549/ATCC NSCLC 105% | 786-0 renal 88.2% | COLO 205 colon 101% | DU-145 prostate 105% | K-562 leukemia 94.9% | MALME-3M melanoma 90.9% | MDA-MB-231 breast 103% | RXF 393 renal 170% | SF-268 CNS 99.7% | SF-295 CNS 123% | SF-539 CNS 107% | UACC-257 melanoma 106% | M14 melanoma 97.4%
